Potency data for 96 compounds are collected here from PubChem BioAssay AID686970 (National Center for Advancing Translational Sciences (NCATS), 2013).

In all, about 360,000 compounds went through this assay and about 6,000 (1.7%) were called active. Where a call stands in place of a potency, no number is given. About 8% were inconclusive and are not listed. Calls come from the whole dose curve; as a rule, active = well fitted cell-killing curve with a large enough effect; inconclusive = small, poorly fitted or top-dose-only effect, or effect the other way; inactive = flat fitted curve, though single readings scatter. For the sample, actives were picked, then their nearest neighbours and some compounds at random.
Potency is the fitted concentration of half-maximal effect.

The nature of the experiment: qHTS for induction of synthetic lethality in tumor cells producing 2HG: qHTS for the HT-1080-NT fibrosarcoma cell line.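 Note: NT is the 2HG producing partner of a matched IDH1 knockdown line; nearly all actives have a fitted effect of over 55% in size.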 The following applies: HT-1080-NT fibrosarcoma viability, CellTiter-Glo ATP luminescence, 48 h; series mostly up to 46.1 µM. The gist of the method:
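HT-1080-NT; 750 cells/well; 5% FBS RPMI; 48 h compound, 37 degrees C; CellTiter-Glo luminescence; curve fitting and curve-class assignment.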
For orientation: In qHTS, concentration-response curves come from the screen itself.
Take `CC(=O)c1cccc(-c2cnc3c(NC=O)cc(-c4ccc(N5CCN(C)CC5)cc4)cn23)c1`: the Potency result is “inactive”.

Regarding `CCCCCCCCn1c2c(c(=N)c3c1CCC3)CCCC2`, the Potency was 16.4 µM (active).

Take `COc1cccc(-c2ccc3c(c2)N(Cc2ccccc2OC)C(=O)C(C)S3)c1` (stereo unspecified): the Potency result is “inactive”. Then `COc1ccc(C(C)(C)C)cc1NC(=O)CN(C)C1=NS(=O)(=O)c2ccccc21`, with “inactive”; and `O=C(COC(=O)c1cncc(Br)c1)Nc1ccc(S(=O)(=O)N2CCOCC2)cc1`, with “inactive”; and `COc1cc(OC)cc(C(=O)N[C@H](C(=O)Nc2nc3ccccc3[nH]2)C(C)C)c1`, with 1.16 µM (active). On to `COc1ccc(-c2ccc(CN3C(C(C)C)C(=O)N(Cc4cn(CC5CCCCC5)nn4)CCS3(=O)=O)cc2)cn1` (stereo unspecified), for which the Potency entry was “inactive”. The entry for `Cc1cc2nc(-c3ccc(F)cc3)c(Cc3ccsc3)n2c(C)c1Br` is “inactive”; for `CC(C)C[C@@H]1COc2cc(N3CCC[C@@H]3CO)ccc2S(=O)(=O)N1` it is “inactive”. Then `CCC(C(=O)NCc1ccccc1)n1c(Cc2cc(F)cc(F)c2)nc2ccccc21` (stereo unspecified), with “inactive”.

Regarding `CCCCNC(=O)C[C@@H]1C[C@@]2(C(=O)OCC)CCC=C2N(Cc2ccco2)C1=O`, the Potency result was “inactive”. The figure for `CCn1cc(CN2CCC(C(=O)Nc3cccc(-c4cccc(Cl)c4)c3)CC2)c(C)n1` is 20.6 µM (active); for `COc1ccc(Cl)cc1NC(=O)C1CC(=O)N(c2ccc(F)cc2)C1` (stereo unspecified) it is “inactive”.

As for `COCCCn1cc(CN2CC(N(C)C)CS2(=O)=O)nn1` (stereo unspecified), the Potency result was “inactive”. Then `O=C(OCc1ccccc1)N1CCC2CC1c1cc(N3CCN(S(=O)(=O)c4cc(Cl)cc(Cl)c4)CC3)ccc12` (stereo unspecified), with “inactive”; and `CCc1nnc(NC(=O)c2cc(S(=O)(=O)N3CCCCC3)ccc2C)s1`, with “inactive”; and `CCc1cc(-c2nnn(CCC3COCCO3)c2CC)ccc1-c1cn(Cc2ccc3ccccc3c2)nn1` (stereo unspecified), with “inactive”. Then `CC1=C/C(=N\OS(=O)(=O)c2ccccc2)C=CC1=O`, with 20 µM (active); and `C=C1C=C(C)n2ncc(C(=O)Nc3ccccc3O)c2N1`, with “inactive”.

Consider `O=C(NC(Nc1nc2ccc([N+](=O)[O-])cc2s1)(C(F)(F)F)C(F)(F)F)c1ccccc1`, for which the Potency was 5.17 µM (active). Turning to `O=c1[nH]c2ccccc2n1C1CCN(CCOc2ccccc2)CC1`, the Potency entry was “inactive”. Then `O=C1C(=O)N(CC2COc3ccccc3O2)c2ccccc21` (stereo unspecified), with “inactive”.

For the compound `CC(=O)c1cccc(-c2cnc3c(NC=O)cc(-c4ccccc4Oc4ccccc4)cn23)c1`, the Potency result is “inactive”. The figure for `O=c1oc2ccccc2cc1-c1csc(Nc2ccc(O)cc2)n1` is 14.6 µM (active).

`CCc1nc(C)cn1S(=O)(=O)c1cc(OC)c(C)cc1C`: the Potency result is “inactive”. The entry for `C[N+](C)(C)CCNC(=O)c1c[nH]c2ccccc12` is “inactive”; for `COc1ccc2[nH]c(C(=O)N/N=C/c3cc(OC)c(OC)c(OC)c3)cc2c1` it is “inactive”; for `COc1cccc(NC(=O)C2(C)CCN2C(=O)CCC2CCCC2)c1` (stereo unspecified) it is “inactive”. Then `Cc1nc(N=C(N)N)nc2c(C)cccc12`, with 10.3 µM (active). The entry for `CCC1OC(C2CC2)CC2=C1C(=O)OC(C)(C)O2` (stereo unspecified) is “inactive”; for `N#Cc1c(NC(=O)C2CCCO2)sc2c1CCCCC2` (stereo unspecified) it is “inactive”.

For the compound `COc1ccc(Nc2cc(C)nc(-n3nc(C)cc3C)n2)cc1`, the Potency is 1.12 µM (active). Then `CCn1c(COc2c(C)cccc2C)nnc1SCc1nc2ccccc2c(=O)[nH]1`, with “inactive”; and `COC(=O)N(NC(=O)C(O)(C(C)C)C(C)C)c1ccccc1`, with “inactive”; and `COc1ccc(S(=O)(=O)N[C@@H]2C=C[C@@H](CC(=O)N3CCc4ccccc4C3)O[C@@H]2CO)cc1`, with “inactive”. The entry for `CCN(CC)C(=O)C1=C(C)N(Cc2ccc(OC)cc2)C(=O)C(CC(=O)NCCCCc2ccccc2)C1` (stereo unspecified) is “inactive”; for `COC(=O)Cc1ccc(OC2(C)CCN(Cc3ccc4c(c3)OCCO4)C2)cc1` (stereo unspecified) it is “inactive”. The figure for `Cc1ccc2nc(/C(C#N)=C\c3ccc(OC(=O)c4cccs4)cc3)[nH]c2c1` is 7.94 µM (active). Regarding `COC(=O)c1ccc2c(c1)S(=O)(=O)NC2C` (stereo unspecified), the Potency result was “inactive”. The figure for `O=C1c2cccc3c([N+](=O)[O-])ccc(c23)C(=O)N1CC1CCCO1` (stereo unspecified) is 23.1 µM (active); for `CC(C)N1C(=O)c2ccccc2NC(=O)C1C(=O)NCc1cccs1` (stereo unspecified) it is “inactive”; for `CCCCc1nnc(NC(=O)CS(=O)(=O)Cc2ccccc2)s1` it is “inactive”.

Take `CCc1ccccc1NC(=O)CN1CCN(C(=O)c2cc(C3CC3)nn2-c2ccccc2)CC1`: the Potency result was “inactive”.

On to `Cc1ccc(Oc2cnn(-c3ccccc3)c(=O)c2Br)cc1`, for which the Potency entry was “inactive”. Then `O=C(COc1ccc(S(=O)(=O)N2CCCC2)cc1[N+](=O)[O-])N1CCCCC1`, with “inactive”; and `Cc1cc(=O)oc2cc(OCCC[n+]3ccccc3)ccc12`, with “inactive”. The entry for `CC1CCCC(NC(=O)COC(=O)c2ccccc2C(=O)N(C)C2CCCCC2)C1C` (stereo unspecified) is “inactive”; for `COc1ccc(CCNC(=S)NC(=O)/C=C/c2ccc(C)cc2)cc1OC` it is 6.31 µM (active); for `O=C(Cn1c(-c2cscn2)nc2ccccc21)Nc1ccc(Cl)cc1` it is “inactive”. Consider `CCOC(=O)[C@]12CCC=C1N(Cc1cccc3ccccc13)C(=O)[C@H](CC(=O)NCc1cccc(C(F)(F)F)c1)C2`, for which the Potency entry is “inactive”.

Consider `O=C(CCc1ccccc1Cl)Nc1ccc(S(=O)(=O)Nc2nccs2)cc1`, for which the Potency entry is “inactive”. Then `CC(=O)Nc1ccc(NC(=O)CCCNC(=O)c2ccc(Cl)cc2)cc1`, with “inactive”; and `Cc1ccc(S(=O)(=O)N2CCN(c3ncnc4ccccc34)CC2)cc1`, with “inactive”. Then `COc1ccccc1N1CC(C(=O)Nc2ccc(S(=O)(=O)N3CCOCC3)cc2)CC1=O` (stereo unspecified), with “inactive”. For `CN(C)c1ccc(C2N(C)C(=O)c3ccccc3N2C)cc1` (stereo unspecified), the Potency result was “inactive”. For `O=C(c1cc(-c2ccc(O)cc2)on1)N1CCCc2ccccc21`, the Potency result was “inactive”. The entry for `Cc1cc(Br)cn2c(Cc3ccccc3C(F)(F)F)c(-c3ccc(Cl)cc3)nc12` is “inactive”. Then `COc1ccc(-c2nc3cnccn3c2NC2CCCCC2)cc1-c1cccc(Cl)c1`, with 18.4 µM (active); and `COc1cc(C=C(OC(C)=O)c2ccc3c(c2)OCO3)cc(OC)c1OC`, with “inactive”. Then `CC(=O)c1ccc(Nc2nc(C(N)c3ccccc3)cs2)cc1` (stereo unspecified), with “inactive”. Consider `O=C1/C(=C\c2cccnc2)CN(Cc2ccccc2)C/C1=C\c1cccnc1`, for which the Potency is 1.3 µM (active). The entry for `CC1(C)CCc2cc(S(=O)(=O)N3CCN(c4nc(-c5cccs5)nc5ccccc45)CC3)ccc2O1` is “inactive”. The entry for `CCCCOC(=O)Nc1nccs1` is “inactive”; for `Cc1ccc([C@H]2C[C@H](O)[C@@H](n3cc(COC(=O)c4ccccc4)nn3)CN2C(=O)C2CCCCC2)cc1` it is “inactive”. With `CC(C)[C@H](NC(=O)c1ccccc1F)C(=O)Nc1cccc(S(=O)(=O)N2CCOCC2)c1`, the Potency result is “inactive”. With `COc1ccc(NC(=O)N(C)C[C@@H]2OCc3cn(nn3)CCCC(=O)N([C@H](C)CO)C[C@H]2C)c(OC)c1`, the Potency entry was “inactive”. Then `C/C(=N\NC(=O)Cc1ccc(Cl)cc1)c1ccccn1`, with 1.78 µM (active); and `COc1ccc(-c2ccc3[nH]c4c(c3c2)CCN2C[C@H]3[C@H](C)ON(C)[C@H]3C[C@@H]42)cc1`, with “inactive”; and `C=C1C(=O)OC2C1CCC(C)=CCCC1(C)OC21` (stereo unspecified), with 16.4 µM (active). Then `Cc1ccc(S(=O)(=O)N[C@H](CO)C(C)C)cc1`, with “inactive”; and `CCOC(=O)[C@]12CCCC=C1N(CCC1=CCCCC1)C(=O)[C@H](CC(=O)N1CCSCC1)C2`, with “inactive”. The entry for `CS(=O)(=O)c1cccc(-c2ccc3nncn3c2)c1` is “inactive”; for `O=C(Cc1ccccc1)Nc1ccc(NC(=O)c2cccnc2)cc1` it is “inactive”; for `COC(=O)[C@H]1C[C@H](OC(=O)NCc2ccccc2)[C@@]2(O)CN(S(=O)(=O)c3ccc(C)cc3)CC2[C@H]1C(=O)OC` (stereo partly specified) it is “inactive”.

`O=C(/C(=C/c1cccc(Cl)c1)c1nc2ccccc2[nH]1)c1ccccc1`: the Potency is 5.17 µM (active). The entry for `Cc1noc(C)c1-c1ccc(C(=O)NCc2ccncc2)c2occc12` is “inactive”. Then `COC(=O)c1ccc(C2CC(=O)Nc3cc(OC)c(OC)cc32)cc1` (stereo unspecified), with “inactive”; and `CCc1nc2c(OCc3ccc(F)c(F)c3)cccn2c1N(C)C(=O)c1ccco1`, with “inactive”. The entry for `COc1ccc(/C=N/Nc2ccccc2C(=O)O)cc1` is “inactive”. As to `CC1=CC(C)(C)NC(=S)N1NC(=O)c1ccccc1Cl`, the Potency result was “inactive”. The figure for `CC[C@]1(O)C[C@@H]2CN(CCc3c([nH]c4ccccc34)[C@@](C(=O)OC)(c3cc4c(cc3OC)N(C)[C@H]3[C@@](O)(C(=O)OC)[C@H](OC(C)=O)[C@]5(CC)C=CCN6CC[C@]43[C@@H]65)C2)C1` is 0.082 µM (active); for `Cc1ccc(F)c(S(=O)(=O)NC(=O)C2(C)CCN2C(=O)CCc2cccs2)c1` (stereo unspecified) it is “inactive”. In the case of `COC(=O)[C@@]12C[C@@H](CC(=O)N3CCCCC3)C(=O)N(Cc3ccc4c(c3)OCO4)C1=CCC(C)(C)C2`, the Potency entry was “inactive”. Then `CCOc1cc(C=NNC(=O)CCCC(=O)NN=Cc2ccc(O)c(OCC)c2)ccc1O`, with “inactive”. The entry for `CC1CCC2(CC1)NC(=O)N(CC(=O)NCc1ccco1)C2=O` (stereo unspecified) is “inactive”; for `COc1ccc(CC(N)c2csc(NC(=O)NC(c3ccccc3)c3ccccc3)n2)cc1` (stereo unspecified) it is 23.1 µM (active); for `O=C(Nc1ccc(S(=O)(=O)Nc2ccccn2)cc1)c1ccccc1` it is “inactive”. The entry for `Cc1sc2ccccc2c1CNC[C@H]1O[C@@H](n2ccc(=O)[nH]c2=O)[C@H](O)[C@@H]1O` is “inactive”; for `CCc1nc2ccc(C(=O)N(C)Cc3ccco3)cn2c1N(C)C(=O)Cc1ccccc1` it is “inactive”.

As to `COCCCNC(=O)Cn1cc(/C=C(\C#N)C(=O)N2CCN(c3ccccc3)CC2)c2ccccc21`, the Potency entry was “inactive”.

`COCCOC(=O)c1[nH]c2c(c1C)C(=O)CC(c1ccc(OC)cc1)C2` (stereo unspecified): the Potency entry was “inactive”. The entry for `CC1CCCCN1CCCNC(=O)Cn1ncc2c([nH]c3ccccc32)c1=O` (stereo unspecified) is “inactive”; for `COc1cc(NC(=O)c2cncc(-c3ccc(C#N)cc3)c2)cc(C(=O)Nc2cccc(C(F)(F)F)c2)c1` it is “inactive”; for `CC(=O)c1nn(-c2ccccc2)c(=Nc2ccccc2)cc1C` it is “inactive”. As to `CCCCc1ccc(S(=O)(=O)NC(=O)C2(C)CCN2C(=O)c2ccccc2)cc1` (stereo unspecified), the Potency entry is “inactive”.

Regarding `O=S1(=O)CC(N2CCSCC2)CN1Cc1cn(Cc2cccc(Cl)c2)nn1` (stereo unspecified), the Potency entry is “inactive”.
